Measured values: PubChem BioAssay (NCATS)
Inconclusive results are not listed. Active and inactive are the calls of the source. Unless noted, calls follow the shape of the dose curve; as a rule, active = well fitted curve in the direction sought with a large enough effect; inconclusive = small, poorly fitted or top-dose-only effect, or another doubt; inactive = no such curve, though single readings can be large; an effect the other way counts as inactive or inconclusive.

Key:
[1] = test system: Zika virus NS2B-NS3 protease (linked construct); test: Primary screen NINDS Rhodamine qHTS for Zika virus inhibitors (AID 1347160)
Summary of the method: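 Percent inhibition, normalized to uninhibited and enzyme-free controls, is fitted to a 4-parameter Hill equation. Fluorescence change comes from a 15-min cleavage of 1.5 microM bis-peptide Rhodamine110 substrate by 25 nM linked NS2B-NS3 at room temperature.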

[2] = OV-KATE Cancer Cell Toxicity qHTS against the NCATS CANVASS Library (AID 1347345)
Summary of the method: (§1)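 Step one: seed 1000 cells per well. Step two: incubate 4 h. Step three: add test compounds in 11 concentrations. Step four: culture 72 h, then add CellTiter-Glo and record luminescence after 15min.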

[3] = HPAF-II Cancer Cell Toxicity qHTS against the NCATS CANVASS Library (AID 1347346)
Summary of the method: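 Luminescence from CellTiter-Glo, added after 72 h compound exposure and a 15 min room-temperature incubation, served as the viability readout. HPAF-II cells (1000/well) received an 11-point concentration series.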

[4] = UWB1.289 Cancer Cell Toxicity qHTS against the NCATS CANVASS Library (AID 1347347)
Summary of the method: as §1

[5] = OV-SAHO Cancer Cell Toxicity qHTS against the NCATS CANVASS Library (AID 1347348)
Summary of the method: as §1

[6] = Panc-1005 Cancer Cell Toxicity qHTS against the NCATS CANVASS Library (AID 1347349)
Summary of the method: as §1

[7] = SW1088 Cancer Cell Toxicity qHTS against the NCATS CANVASS Library (AID 1347350)
Summary of the method: as §1

[8] = COV-362 Cancer Cell Toxicity qHTS against the NCATS CANVASS Library (AID 1347352)
Summary of the method: (§2)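 Luminescent ATP read-out (CellTiter-Glo, 15min at room temperature) measures survival after cells face an 11-point compound series for 72 hours at 37 degrees C/5% CO2.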

[9] = A2780 Cisplatin Sensitive Ovarian Cancer Cell Toxicity qHTS against the NCATS CANVASS Library (AID 1347353)
Summary of the method: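 Luminescent ATP content (ATPLite, 10 min at room temperature) served as the read-out after cells had been exposed to compounds for 72 hours at 37 °C. Dosing followed an 11-point concentration series.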

[10] = UWB1.289-WTBRCA1 Cancer Cell Toxicity qHTS against the NCATS CANVASS Library (AID 1347354)
Summary of the method: as §2

[11] = HPAF-II 24hr Apoptosis Induction qHTS against the NCATS CANVASS Library (AID 1347356)
Summary of the method: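 Luminescent caspase-3/7 signal (DEVD substrate, Caspase-Glo) served as read-out, taken 15 min after reagent addition to HPAF-II cells exposed 24 h to compounds.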

[12] = HEK293 18hr Apoptosis Induction qHTS against the NCATS CANVASS Library (AID 1347357)
Summary of the method: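 Natural products applied to HEK293 for 18 hr; Caspase-Glo 3/7 readout.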

[13] = HEK293 24hr Apoptosis Induction qHTS against the NCATS CANVASS Library (AID 1347359)
Summary of the method: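 HEK293 cells, 500 per well, exposed to an 11-point compound series for 24 hours at 37 degrees C. Caspase 3/7 activity read by Caspase-Glo luminescence (DEVD substrate) after 15 min at room temperature.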

[14] = test system: NAD(P)H diaphorase (Clostridium kluyveri); test: Diaphorse counterscreen qHTS: Assay Interference Panel against the NCATS CANVASS Library (AID 1347362)
Summary of the method: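 Clostridium kluyveri diaphorase in PBS + 0.01% Tween-20 preincubated 15 min with compounds. Resazurin and NADH then added for 5 min at room temperature in the dark; resorufin fluorescence read (ex 525, em 598).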

[15] = target: Luciferin 4-monooxygenase (Photinus pyralis) (UniProt P08659); test: Firefly luciferase counterscreen qHTS: Assay Interference Panel against the NCATS CANVASS Library (AID 1347363)
Summary of the method: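 Purified P. pyralis luciferase (0.04 ug/mL, 4x reagent) added to Tris-acetate buffer with 0.013 mM D-luciferin, 0.013 mM ATP and 13.3 mM Mg-acetate; compounds preincubated 15 min, then luminescence read after 5 min, RT.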

[16] = KB-3-1 Cancer Cell Toxicity qHTS against the NCATS CANVASS Library (AID 1347366)
Summary of the method: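 Cytotoxicity toward KB-3-1 cells (500/well, DMEM + 10% FBS) was scored by CellTiter-Glo luminescence following 72 hr exposure at 37C, with bortezomib titrated as control.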

[17] = MCF7 Cancer Cell Toxicity qHTS against the NCATS CANVASS Library (AID 1347369)
Summary of the method: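 This 72 hr qHTS scored MCF7 viability by CellTiterGlo luminescence, with 500 cells/well; bortezomib titration ran as control.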

[18] = qHTS for ATAD5 Antagonist screened against the NCATS CANVASS Library (AID 1347370)
Summary of the method: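 HEK293T cells with stably integrated ATAD5-luciferase reporter, 2000/well, 5 h attachment; compounds plus 10 µM 5-fluorouridine, 16 h at 37 °C. Luciferase luminescence read, with CellTiter-Fluor viability read first.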

[19] = J3T Cancer Cell Toxicity qHTS against the NCATS CANVASS Library (AID 1347371)
Summary of the method: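 Cells plated at 500 per well, compounds pin-transferred, plates incubated 72 hr at 37C, then CellTiterGlo added and luminescence read to measure ATP content.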

[20] = target: Nuclear receptor subfamily 1 group I member 3 (Homo sapiens) (UniProt Q14994); test: qHTS for Constitutive Androstane Receptor (CAR) Antagonist screened against the NCATS CANVASS Library (AID 1347372)
Summary of the method: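 HepG2 cells stably carrying hCAR and CYP2B6-2.2kb luciferase reporter, 2500 cells/well, compound with 50 nM CITCO agonist for 24hr at 37C. ONE-Glo luminescence measured CAR activity; CellTiter-Fluor read viability.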

[21] = target: Nuclear receptor subfamily 1 group I member 3 (Homo sapiens) (UniProt Q14994); test: qHTS for Constitutive Androstane Receptor (CAR) Agonist screened against the NCATS CANVASS Library (AID 1347373)
Summary of the method: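 HepG2-hCAR-CYP2B6 cells, 2500/well, attached 4hr; cpd + PK11195 1.5uM final; 24hr 37C 5% CO2. CellTiter-Fluor viability read, then ONE-Glo luminescence for CAR activation.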

[22] = qHTS for Hypoxia signaling pathway (HIF-1) antagonists against the NCATS CANVASS Library (AID 1347374)
Summary of the method: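 HRE-bla ME-180 cells in medium with 0.5% dialyzed FBS received compounds (11-point series) plus CoCl2 (60 uM addition stock) for 17 hrs at 37C. Beta-lactamase activity read with CCF4 (405 nm ex, 460/530 nm em); CellTiter-Glo viability measured in same wells.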

[23] = qHTS for Antimalaria activity screened against the NCATS CANVASS Library (AID 1347380)
Summary of the method: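 Dd2 strain, infected erythrocytes 2.5% Hct final / 0.3% parasitemia. 11-pt qHTS titration, 72 h, 37C, 5% O2, 5% CO2. Lysis buffer + SYBR Green, 18 h, fluorescence 485/535 nm.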

[24] = Inflammasome Signaling qHTS Counterscreen: IL-1-beta AlphaLISA counterscreen against the NCATS CANVASS Library (AID 1347381)
Summary of the method: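 Cell-free interference check: compounds added to medium spiked with 4 pg purified IL-1β. Anti-IL-1β acceptor beads (6 ug/mL) with 0.6 nM biotinylated antibody added for 1 h at RT, then streptavidin donor beads (24 ug/mL) for 30 min in the dark. AlphaLISA read at 680/615 nm.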

[25] = Cytotoxicity qHTS for assessment of Hepg2 cells membrane integrity screened against the NCATS CANVASS Library (AID 1347387)
Summary of the method: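 qHTS, 11-pt conc. series, 0.59 nM - 46 uM final; HepG2 2000 cells/well, overnight attachment; 5 hr compound exposure 37C/5% CO2; CytoTox-ONE, 10 min RT; fluorescence ex560/em590 = LDH from damaged membranes.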

[26] = qHTS for Activators of p53 Stress Response Pathway screened against the NCATS CANVASS Library (AID 1347388)
Summary of the method: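 p53RE-bla HCT-116 cells (4000/well) were pre-incubated for 5 h, then treated with compound (11 points) for 16 h at 37C. After 2 h with CCF4, the 460/530 nm ratio gave reporter activation; CellTiter-Glo measured viability.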

[27] = qHTS assay for small molecule disruptors of mitochondrial membrane potential screened against the NCATS CANVASS Library (AID 1347389)
Summary of the method: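 HepG2, 2,000 cells/well, attached overnight; compound 1 hr, 37C, 5% CO2; Mito-MPS dye 30 min, 37C; fluorescence 535 nm (monomer) and 590 nm (aggregate); decreased 590/535 ratio = depolarization.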

[28] = Secretion counterscreen for inhibitors of the SERCaMP assay screened against the NCATS CANVASS Library (AID 1347390)
Summary of the method: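 Natural products are titrated in an 11-point series up to 77 uM onto SH-SY5Y-GLuc STOP cells for 20 h. Secreted reporter activity is measured as coelenterazine-driven luminescence, with Brefeldin A on each plate.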

[29] = qHTS for activators of Nrf2/ARE signaling pathway screened against the NCATS CANVASS Library (AID 1347391)
Summary of the method: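 Plate ARE-bla HepG2 cells at 2000/well and let them settle 5 h. Pin-transfer compounds in DMSO, incubate 16 h at 37C. Load CCF4 for 2 h at room temperature and read blue/green fluorescence.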

[30] = qHTS for activators of dead-cell proteases activity screened against the NCATS CANVASS Library (AID 1347392)
Summary of the method: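 HepG2 cells, 2000/well, attached 18 h at 37C, then exposed to compounds (11-point qHTS) for 5 h. Dead-cell protease release read as luminescence from cell-impermeant AAF-aminoluciferin substrate after 15 min at room temperature.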

[31] = Vero-766 cells viability qHTS against the NCATS CANVASS Library: Counterscreen for Zika virus inhibition assay (AID 1347394)
Summary of the method: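 Counterscreen for toxicity: Vero 766 cells exposed 72 h to an 11-point compound series, viability by CellTiter-Glo.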

[32] = qHTS for inhibitors of Wild type Zika virus screened against the NCATS CANVASS Library (AID 1347396)
Summary of the method: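 Using ATP-based luminescence (CellTiter Glo), this screen scores rescue of Vero 766 cells from wild-type Zika killing at 72 h post-infection. Compounds are tested in a concentration series.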

[33] = qHTS for inhibitors of Rabies Virus screened against the NCATS CANVASS Library (AID 1347402; calls by dose curve)

Nuclear receptor subfamily 1 group I member 3 (Homo sapiens), sequence (Q14994 whole entry, looked up): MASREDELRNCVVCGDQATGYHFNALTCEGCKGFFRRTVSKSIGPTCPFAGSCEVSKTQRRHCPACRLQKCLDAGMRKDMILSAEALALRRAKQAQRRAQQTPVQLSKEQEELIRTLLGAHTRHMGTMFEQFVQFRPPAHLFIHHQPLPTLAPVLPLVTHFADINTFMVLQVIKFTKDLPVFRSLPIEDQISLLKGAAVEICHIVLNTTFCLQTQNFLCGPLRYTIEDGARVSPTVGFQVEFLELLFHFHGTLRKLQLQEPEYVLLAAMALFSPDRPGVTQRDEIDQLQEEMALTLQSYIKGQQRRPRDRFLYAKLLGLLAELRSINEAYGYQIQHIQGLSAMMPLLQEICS
Luciferin 4-monooxygenase (Photinus pyralis), sequence (P08659 whole entry, looked up): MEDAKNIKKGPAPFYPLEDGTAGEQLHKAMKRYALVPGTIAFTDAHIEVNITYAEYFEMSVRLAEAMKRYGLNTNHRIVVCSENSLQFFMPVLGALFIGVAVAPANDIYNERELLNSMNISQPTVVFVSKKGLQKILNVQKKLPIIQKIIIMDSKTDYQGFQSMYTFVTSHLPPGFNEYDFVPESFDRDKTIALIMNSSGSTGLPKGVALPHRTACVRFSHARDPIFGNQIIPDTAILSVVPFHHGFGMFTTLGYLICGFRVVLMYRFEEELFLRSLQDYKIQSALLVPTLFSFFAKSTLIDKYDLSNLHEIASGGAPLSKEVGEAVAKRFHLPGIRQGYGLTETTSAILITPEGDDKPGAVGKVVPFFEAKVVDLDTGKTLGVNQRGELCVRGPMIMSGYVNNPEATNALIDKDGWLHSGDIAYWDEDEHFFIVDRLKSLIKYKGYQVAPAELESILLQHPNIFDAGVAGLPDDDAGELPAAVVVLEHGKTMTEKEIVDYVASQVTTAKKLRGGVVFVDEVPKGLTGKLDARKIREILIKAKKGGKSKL

With CO[C@H](c1ccccc1)[C@H]1NC(=O)C(C)NC(=O)C(C[C@@H](C)CO)N(C)C(=O)[C@@H](C(O)c2cn(C(C)(C)C3CO3)c3ccccc23)NC(=O)C(C(C)C=C(C)C)NC(=O)C(CC(C)C)N(C)C(=O)C(C(C)C)NC1=O (stereo partly drawn) the Potency [1] was 21.6 µM (active), the Potency [2] was “inactive” and the Potency [3] was “inactive”. The Potency [4] was “inactive”, the Potency [5] was “inactive” and the Potency [6] was “inactive”. The Potency [7] was “inactive”, the Potency [8] was “inactive” and the Potency [9] was “inactive”. The Potency [10] was “inactive”, the outcome [11] was “inactive” and the Potency [12] was “inactive”. For the same compound, the Potency [13] was “inactive”, the outcome [14] was “inactive” and the outcome [15] was “inactive”. The Potency [16] was “inactive”, the Potency [17] was “inactive” and the Potency [18] was “inactive”. The Potency [19] was “inactive”, the Potency [20] was “inactive” and the outcome [21] was “inactive”. The Potency [22] was “inactive”, the Potency [23] was 0.292 µM (active) and the outcome [24] was “inactive”. The outcome [25] was “inactive”, the Potency [26] was “inactive” and the Potency [27] was “inactive”. For the same compound, the Potency [28] was “inactive”, the Potency [29] was “inactive” and the Potency [30] was “inactive”. The Potency [31] was “inactive”, the Potency [32] was “inactive” and the outcome [33] was “inactive”.
